This is a sample that favours compounds with a hit; in the whole collection about 7.9% have one here.
NOMO-1 viab: NOMO-1 AML cell viability reduction, primary screen, STK33 inhibitor project, CellTiter-Glo luminescence; inhibition, % (concentration not given with the values); NOMO-1 AML viability, 72 h; 37,000 tested, 7.5% active; in the data active = inhibition above about 80%; inconclusive = no clear call, values can overlap the other calls
MITF inhib: inhibitors of MITF, primary screen, MITF inhibitor project, cell-based, luminescence | TRPM1 promoter luciferase, 24 h | inhibition, % (no concentration beside the values) | 37,000 tested, 0.28% active | AID 2240, 2010; in the data active = inhibition above about 85%; inconclusive = no clear call, values can overlap the other calls; inactive = below about 68%;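 note: human melanocyte line stably carrying TRPM1 promoter luciferase reporter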
Shh pathway inh: Hedgehog pathway signaling inhibitors, primary screen, luminescence, Shh-LIGHT2 cells, Gli-luciferase; 22,000 tested, 2.1% active; Shh-LIGHT2 Gli-luciferase reporter, 30 h; AID 2313, 2010; inhibition, % (test concentration not listed);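 active = mean inhibition across valid replicates above about 65%, limit read from the data; inconclusive = mean under the limit, yet half or more replicates past it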;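 note: pathway switched on by Shh-conditioned medium diluted 1 in 25 in low serum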
The depositor's hits bear a star; ? = inconclusive; . = no result given.

SMILES	NOMO-1 viab	MITF inhib	Shh pathway inh
COc1ccc(CN(C)C[C@H]2Oc3c(NC(=O)Nc4ccc(OC)cc4)cccc3C(=O)N([C@@H](C)CO)C[C@@H]2C)cc1	45	-31	-27
N#C/C(=C\Nc1cc(C(F)(F)F)cc(C(F)(F)F)c1)S(=O)(=O)Cc1ccc(Cl)cc1	50	72	107*
C[C@H]1CN([C@@H](C)CO)C(=O)Cc2cc(NS(=O)(=O)c3ccc(F)cc3)ccc2O[C@@H]1CN(C)Cc1ccc(-c2ccccc2)cc1	122*	31	40
CC[C@H](NS(=O)(=O)c1ccc(C)cc1)C(=O)Oc1cc2oc(=O)cc(C)c2cc1Cl	25	-26	.
COc1cc(/C=C/C(=O)O[C@@H]2C[C@@](O)(C(=O)O)C[C@@H](O)[C@@H]2O)ccc1O	18	1	-4
CC(C)(C)C(=O)Nc1ccc2c(c1)C(=O)C(=O)c1ccccc1-2	98*	97*	88*
CC(C)(C)c1ccc(CSCC(=O)Nc2ccccc2C#N)cc1	36	10	-100
CNC(=O)CN(c1ccc(C)cc1)S(=O)(=O)c1ccccc1	15	5	.
C[C@H]1CN([C@@H](C)CO)C(=O)c2cccc(NC(=O)C3CCCCC3)c2O[C@@H]1CN(C)CC1CCCCC1	?	-3	10
COc1ccc(Cl)cc1NC(=S)NCCCn1nc(C)c(Br)c1C	1	16	.
C[C@H]1CN([C@@H](C)CO)C(=O)c2cccc(NC(=O)Nc3ccccc3)c2O[C@H]1CN(C)Cc1ccc(C(=O)O)cc1	9	2	-15
Cc1ccc(S(=O)(=O)Nc2cccc3c2O[C@@H](CN(C)Cc2ccc(C(=O)Nc4ccccc4N)cc2)[C@@H](C)CN([C@H](C)CO)C3=O)cc1	137*	30	.
COc1ccc(Cl)cc1Nc1nc(N)nc(-c2cc3ccccc3o2)n1	95*	28	.
COC(=O)C1=CO[C@@H](O[C@@H]2O[C@H](CO)[C@@H](O)[C@H](O)[C@H]2O)[C@H]2[C@@H]1[C@H](OC(=O)/C=C\c1ccc(O)cc1)C[C@]2(C)OC(C)=O	8	-2	11
Cc1cc(=S)nc(-c2ccccn2)[nH]1	112*	12	17
COc1cc(/C=C/C(=O)CC(=O)/C=C/c2ccc(O)c(OC)c2)ccc1O	107*	4	32
CCC(Sc1nnc2c3ccccc3n(C)c2n1)C(=O)Nc1ncccc1Cl (stereo not given)	17	28	.
C[C@@H]1CN([C@@H](C)CO)C(=O)Cc2cc(NC(=O)Nc3ccccc3)ccc2O[C@@H]1CN(C)CC1CCCCC1	?	-3	-9
C[C@H](CO)N1C[C@H](C)[C@@H](CN(C)C(=O)Nc2ccc(C(F)(F)F)cc2)Oc2c(NS(=O)(=O)c3ccc(Cl)cc3)cccc2C1=O	20	1	-47
Cc1ccc(S(=O)(=O)Nc2ccc3c(c2)C(=O)N([C@H](C)CO)C[C@H](C)[C@H](CN(C)Cc2ccc(Cl)c(Cl)c2)OCCCC[C@@H](C)O3)cc1	111*	80	-18
Cc1ccc(S(=O)(=O)NC(Cc2c[nH]c3ccccc23)C(=O)O)cc1 (stereo not given)	-9	8	.
CC(C)NC(=O)Nc1ccc2c(c1)C(=O)N([C@H](C)CO)C[C@@H](C)[C@@H](CN(C)Cc1ccc(-c3ccccc3)cc1)O2	24	-5	67*
C[C@@H]1CCCCO[C@@H](CN(C)Cc2ccc(C(=O)Nc3ccccc3N)cc2)[C@@H](C)CN([C@H](C)CO)C(=O)c2cc(NC(=O)Nc3ccc(C(F)(F)F)cc3)ccc2O1	?	7	.
Cc1ccccc1NC(=O)CCCC(=O)O	-13	-21	.
O=C1/C(=C\c2c[nH]c3ccccc23)C(c2ccccc2)Oc2ccccc21 (stereo not given)	121*	51	.
SMILES	NOMO-1 viab	MITF inhib	Shh pathway inh
C[C@@H]1CCCCO[C@H](CN(C)Cc2ccc(Cl)c(Cl)c2)[C@@H](C)CN([C@H](C)CO)C(=O)c2cc(NC(=O)Nc3ccc(F)cc3)ccc2O1	126*	27	.
COc1ccc(/C=C/C(=O)c2c(OC)cc(OC)c(CC=C(C)C)c2OC)cc1	5	-17	7
C[C@@H]1CCCCO[C@@H](CN(C)Cc2ccc3c(c2)OCO3)[C@@H](C)CN([C@H](C)CO)C(=O)c2cc(NS(=O)(=O)c3ccc(F)cc3)ccc2O1	32	8	61
CCn1c(SCc2cccc(OC)c2)nnc1-c1cccnc1	-23	-12	.
CC1(C)CC[C@@]2(C(=O)O[C@@H]3O[C@H](CO)[C@@H](O)[C@H](O)[C@H]3O)C(C1)C1=CCC3[C@@]4(C)CC[C@@H](O[C@@H]5O[C@H](C(=O)O)[C@@H](O[C@@H]6OC[C@@H](O)[C@H](O)[C@H]6O)[C@H](O)[C@H]5O)C(C)(C)C4CC[C@@]3(C)[C@]1(C)C[C@H]2O (stereo not given in full)	15	-8	-10
O=C(N/N=C/c1ccc([N+](=O)[O-])o1)c1ccc(O)cc1	140*	61	10

Bioassay records (PubChem)
